Where a name gives a salt, the structure may show the parent alone.

In one test the test system is HCC1937. Briefly: relative cell viability, compound alone, vs DMSO (fraction of DMSO control); higher = less growth inhibition. The note with it: 72 h.
For the next test, the system named is MDA-MB-231. The test is described as above. The note with it: 72 h.
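Note: viability read out with the CCK-8 kit in 96-well plates, screening a set of 303 compounds acting on lipid metabolism targets.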

As to `CCCc1c(OCCCOc2ccc(OCC(=O)O)cc2)ccc(C(C)=O)c1O`, the relative cell viability in the test on HCC1937 was found to be 0.943; in the test with MDA-MB-231, 1.07.

Turning to `CN1c2ccccc2C(=O)Nc2cnc(Nc3ccc(N4CCC(O)CC4)cc3)nc21`, the relative cell viability is 0.384 in the test with HCC1937 and 0.55 in the test with MDA-MB-231.

As to `C=CC[S+]([O-])C[C@H](N)C(=O)O` (stereo partly drawn) [Alliin], the relative cell viability turned out to be 1 in the test with HCC1937 and 1.04 with MDA-MB-231.

Consider `O=C(NCCS(=O)(=O)c1ccc(C(F)(F)F)cn1)c1ccc(Cl)cc1`, for which the relative cell viability in the test with HCC1937 was determined as 0.749; in the test on MDA-MB-231, 0.901.

Regarding `COc1cc(N2CCN(C)CC2)ccc1Nc1ncc2c(n1)N(C)c1ccccc1C(=O)N2`, the relative cell viability in the test with HCC1937 stood at 0.666; with MDA-MB-231, 0.655.

Regarding `Cc1c(C)c2c(c(C)c1O)CCC(C)(COc1ccc(CC3SC(=O)NC3=O)cc1)O2` (stereo not drawn) [Troglitazone], the relative cell viability came to 0.718 in the test on HCC1937 and 0.984 in the test on MDA-MB-231.

With `O=C1c2cccc(O)c2C(=O)c2c(O)cccc21` [Antrapurol], the relative cell viability is 0.699 in the test with HCC1937 and 0.808 in the test with MDA-MB-231.

As to `COc1ccc2c(c1)CCC1C2CCC2(C)C(NCCCCCCN3C(=O)C=CC3=O)CCC12` (stereo not drawn), the relative cell viability was 0.699 with HCC1937 and 0.806 in the test with MDA-MB-231.

For `CC(C)c1c(C(=O)Nc2ccccc2)c(-c2ccccc2)c(-c2ccc(F)cc2)n1CC[C@@H](O)C[C@@H](O)CC(=O)O` [Atorvastatin Calcium], the relative cell viability in the test with HCC1937 was determined as 0.657; with MDA-MB-231, 0.569.

Consider `C[C@H](CCOc1cccc(CC(=O)O)c1)N(Cc1cccc(C(F)(F)F)c1Cl)CC(c1ccccc1)c1ccccc1`, for which the relative cell viability in the test on HCC1937 is 0.632; in the test with MDA-MB-231, 0.841.

On to `O=C(Nc1ccc(C(O)(C(F)(F)F)C(F)(F)F)cc1)c1ccc(C(F)(F)F)cc1`, for which the relative cell viability turned out to be 0.54 in the test with HCC1937 and 0.631 with MDA-MB-231.

`Nc1ccc(C(=O)O)c(O)c1` [Aminopar]: the relative cell viability in the test with HCC1937 was found to be 1.1; in the test with MDA-MB-231, 0.911.

Consider `CCc1ccc(CCOc2ccc(CC3SC(=O)NC3=O)cc2)nc1` (stereo not drawn) [Pioglitazone], for which the values for the relative cell viability in the test on HCC1937 and with MDA-MB-231 were 1.17 and 0.843, respectively.

In the case of `O=C(NNc1ccccc1)c1ccncc1` [PluriSln 1], the relative cell viability with HCC1937 came to 0.925; with MDA-MB-231 it was 0.814.

With `N#Cc1c(O)c2c(-c3ccc(-c4ccccc4O)cc3)csc2[nH]c1=O`, the relative cell viability with HCC1937 came out at 0.719; with MDA-MB-231 it was 0.907.

For `CC(C)c1nc(N(C)S(C)(=O)=O)nc(-c2ccc(F)cc2)c1/C=C/[C@@H](O)C[C@@H](O)CC(=O)O` [Rosuvastatin], the results for the relative cell viability with HCC1937 and in the test on MDA-MB-231 were 0.633 and 0.871, respectively.

Regarding `COc1ccc([C@@H]2OC[C@H]3[C@@H]2CO[C@@H]3c2ccc(O[C@@H]3O[C@H](CO)[C@@H](O)[C@H](O)[C@H]3O)c(OC)c2)cc1OC` [Forsythin], the results for the relative cell viability in the test on HCC1937 and with MDA-MB-231 were 1.22 and 1.06, respectively.

`CN1CC(O)C2=C/C(=N/NC(N)=O)C(=O)C=C21` (stereo not drawn) [Carbazochrome]: the relative cell viability was 0.793 in the test with HCC1937 and 0.871 in the test with MDA-MB-231.

As to `COc1cc(O)c2c(c1)O[C@H](c1ccc(O)cc1)CC2=O` [Sakuranetin], the values for the relative cell viability in the test on HCC1937 and in the test with MDA-MB-231 were 0.627 and 0.941, respectively.

Consider `CN1CCN(c2ccc(/C=C(\C#N)c3ccccc3Br)cc2)CC1` [DG172 (dihydrochloride)], for which the relative cell viability in the test with HCC1937 turned out to be 0.933; in the test with MDA-MB-231 it was 0.965.

Regarding `CC(=O)N1CCN(c2ccc(OCC3COC(Cn4ccnc4)(c4ccc(Cl)cc4Cl)O3)cc2)CC1` (stereo not drawn) [Ketoconazole], the relative cell viability in the test on HCC1937 came out at 1.3; in the test on MDA-MB-231 it was 0.897.

As to `CCN(CC)CCN(Cc1ccc(-c2ccc(C(F)(F)F)cc2)cc1)C(=O)Cn1c(SCc2ccc(F)cc2)nc(=O)c2c1CCC2` [Darapladib], the relative cell viability is 0.0924 in the test on HCC1937 and 0.22 in the test on MDA-MB-231.

Turning to `CC(O)(CC(=O)O)CC(=O)O` [Meglutol], the values for the relative cell viability in the test on HCC1937 and in the test on MDA-MB-231 were 0.748 and 0.891, respectively.

`CN(C(=O)n1cnc(-c2ccc[n+]([O-])c2)c1)C1CCCCC1`: the relative cell viability in the test with HCC1937 was 0.65; in the test on MDA-MB-231, 0.934.

For the molecule `CC[C@@H]1/C=C(\C)C[C@H](C)C[C@H](OC)[C@H]2O[C@@](O)(C(=O)C(=O)N3CCCC[C@H]3C(=O)O[C@H](/C(C)=C/[C@@H]3CC[C@@H](O)[C@H](OC)C3)[C@H](C)[C@@H](O)CC1=O)[C@H](C)C[C@@H]2OC` [Ascomycin], the relative cell viability was 0.185 with HCC1937 and 0.236 in the test with MDA-MB-231.

As for `CC(C)(O)c1ccccc1CC[C@@H](SCC1(CC(=O)O)CC1)c1cccc(/C=C/c2ccc3ccc(Cl)cc3n2)c1` [Montelukast], the relative cell viability came to 0.789 in the test with HCC1937 and 0.857 in the test on MDA-MB-231.

`CC(C)=CCC[C@](C)(O[C@@H]1O[C@H](CO)[C@@H](O)[C@H](O)[C@H]1O)[C@H]1CC[C@]2(C)[C@@H]1[C@H](O)C[C@@H]1[C@@]3(C)CC[C@H](O[C@@H]4O[C@H](CO)[C@@H](O)[C@H](O)[C@H]4O[C@@H]4O[C@H](CO)[C@@H](O)[C@H](O)[C@H]4O)C(C)(C)[C@@H]3CC[C@]12C` [Ginsenoside Rd]: the relative cell viability with HCC1937 amounted to 0.834; in the test on MDA-MB-231, 0.896.

Regarding `CC(C)(C)c1ccc(-c2nc3ccccc3[nH]2)cc1`, the results for the relative cell viability in the test on HCC1937 and in the test on MDA-MB-231 were 0.728 and 0.612, respectively.

As to `COc1ccc(Nc2ccn(-c3ccccc3)n2)cc1`, the results for the relative cell viability in the test on HCC1937 and in the test with MDA-MB-231 were 0.868 and 1, respectively.

Consider `COCCNC(=O)Nc1ccc2nc(-c3cccs3)c(-c3cccs3)nc2c1` [Ac-CoA Synthase Inhibitor1], for which the relative cell viability in the test on HCC1937 turned out to be 0.959; in the test with MDA-MB-231 it was 0.91.

`CCC(C)(Oc1ccc(C2(c3ccc(OC(C)(CC)C(=O)O)cc3)CCCCC2)cc1)C(=O)O` (stereo not drawn) [Clinofibrate]: the figures for the relative cell viability in the test on HCC1937 and with MDA-MB-231 were 0.901 and 0.846, respectively.

Consider `Nc1ncnc2c1ncn2[C@@H]1O[C@H](COP(=O)(O)O)[C@@H](O)[C@H]1O` [Adenosine 5'-monophosphate], for which the relative cell viability in the test with HCC1937 was 0.663; in the test with MDA-MB-231, 0.81.

Turning to `CSc1ccc(C(=O)/C=C/c2cc(C)c(OC(C)(C)C(=O)O)c(C)c2)cc1` [Elafibranor], the relative cell viability in the test with HCC1937 was 1.57; in the test on MDA-MB-231, 1.06.

Regarding `CC1=C[C@]2(O)O[C@@]3(CC2=C(C)C)[C@@H](C)CC[C@@H]13` [Curcumenol], the values for the relative cell viability with HCC1937 and in the test on MDA-MB-231 were 0.868 and 0.863, respectively.

The record behind these values is the supplement of paper PMC9492666.
